Data taken from PubChem BioAssay (NCI).
This is part of a sample that, as a whole, favours compounds with a hit. Of some 83,000 tested, about 20% had one in any assay.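 96-well plates, one dose, 48 hours. Percent growth reported; active if below 10.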 Unmarked numbers belong to inactive results. Activity calls are given as the source filed them.

What follows are compounds tested on HL-60(TB) leukemia (assay: NCI-60 one-dose screen, 48 h (100 = growth as untreated, 0 = no growth, -100 = all killed)). Conditions: 10 µM unless noted.

| Structure (SMILES) | growth |
| --- | --- |
| CCn1cc(C(=O)O)c(=O)c2cc(F)c(N3CCN(S(=O)(=O)c4ccc(OC)c(OC)c4)CC3)cc21 | 91.3% |
| C=C1C(=O)O[C@H]2[C@H]1CC/C(COC(=O)C(=O)c1cn(C)c3ccc(OC)cc13)=C\CC[C@@]1(C)O[C@@H]21 | -38.7% (active) |
| CC(CNc1nc(Nc2ccc(Cl)c(Cl)c2)nc(C(Cl)(Cl)Cl)n1)N(C)C (centres undefined) | -21% (active) |
| CCOC(=O)c1sc(NC(=O)COc2cccc(/C=C3\CCc4cc(OC)ccc4C3=O)c2)nc1C | -52.9% (active) |
